# Experimental data as given in the supplement of paper PMC6555819.
# Assays:
# Experiment in all cases: PBM binding z-score (relative to random genomic background probes); higher = stronger binding; sequences stand for … in GC…GCGATTGACAGCGTAGAATGAAGG
# [1] = system: PPARg:RXRa DBDmut IVT, anti-RXR (DBD mutation: RXRa K156A/R161A, NR concentration 270 nM, RXRa partner concentration 90 nM)
# Procedure, shortened: (§1)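 Binding z-scores were set against random background probes. The data came from custom Agilent 4×180K protein-binding microarrays carrying double-stranded probes with 34-nt variable regions, incubated 1 h with ligand-free nuclear receptor dimers. Partner-specific antibodies detected binding, and scanned fluorescence was regression-normalized.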
# [2] = system: PPARg:RXRa IVT, anti-PPARg (NR concentration 270 nM, RXRa partner concentration 90 nM)
# Procedure, shortened: as §1
# [3] = system: PPARg DBDmut:RXRa IVT, anti-PPARg (DBD mutation: PPARg1 K132A/R137A, NR concentration 270 nM, RXRa partner concentration 90 nM)
# Procedure, shortened: as §1
# [4] = system: PPARg DBDmut IVT, anti-PPARg (DBD mutation: PPARg1 K132A/R137A, NR concentration 270 nM)
# Procedure, shortened: as §1
# [5] = system: PPARg homodimer (NR concentration 180 nM)
# Procedure, shortened: as §1
# [6] = system: PXR:RXRa (NR concentration 270 nM, RXRa partner concentration 90 nM)
# Procedure, shortened: as §1
# [7] = system: PXR homodimer (NR concentration 270 nM)
# Procedure, shortened: as §1
# [8] = system: RARa:RXR (NR concentration 270 nM, RXRa partner concentration 90 nM)
# Procedure, shortened: as §1
# [9] = system: RARa homodimer (NR concentration 270 nM)
# Procedure, shortened: as §1
# [10] = system: RARb:RXRa (NR concentration 270 nM, RXRa partner concentration 90 nM)
# Procedure, shortened: as §1
# [11] = system: RARb homodimer (NR concentration 270 nM)
# Procedure, shortened: as §1
# [12] = system: RARg:RXRa (NR concentration 270 nM, RXRa partner concentration 90 nM)
# Procedure, shortened: as §1
# [13] = system: RARg homodimer (NR concentration 270 nM)
# Procedure, shortened: as §1
# [14] = system: RXRa DBDmut IVT, anti-RXR (DBD mutation: RXRa K156A/R161A, NR concentration 90 nM)
# Procedure, shortened: as §1
# [15] = system: THRa:RXRa (NR concentration 90 nM, RXRa partner concentration 90 nM)
# Procedure, shortened: as §1
# [16] = system: THRa homodimer (NR concentration 90 nM)
# Procedure, shortened: as §1
# [17] = system: VDR homodimer (NR concentration 270 nM)
# Procedure, shortened: as §1
# [18] = system: RXRa homodimer (NR concentration 180 nM)
# Procedure, shortened: as §1
# [19] = system: VDR:RXRa (NR concentration 270 nM, RXRa partner concentration 90 nM)
# Procedure, shortened: as §1
Sequence,PBM binding z-score [1],PBM binding z-score [2],PBM binding z-score [3],PBM binding z-score [4],PBM binding z-score [5],PBM binding z-score [6],PBM binding z-score [7],PBM binding z-score [8],PBM binding z-score [9],PBM binding z-score [10],PBM binding z-score [11],PBM binding z-score [12],PBM binding z-score [13],PBM binding z-score [14],PBM binding z-score [15],PBM binding z-score [16],PBM binding z-score [17],PBM binding z-score [18],PBM binding z-score [19]
GCTAGTTTGTCAGTAAAAGGTCACACACCGGTCG,0.319,2.75,0.759,0.562,4.4,4.95,1.22,5.77,2.54,4.12,5.18,5.07,4.23,1.18,3.6,1.61,2.4,–,–
ACTAGTTGGTCAGCTGAGGTAACACACAATTCGG,1.07,1.11,0.194,0.609,0.0938,0.509,-0.174,1.3,-0.362,1.03,1.07,0.611,0.949,0.36,3.97,1.99,0.0871,–,–
CCCACTGGGCCATTCAGAGGTCATTGATCATATG,3.42,4.55,0.045,-0.746,1.93,4.67,2,4.2,0.72,2.96,4.3,4.48,3.31,0.382,3.43,1.52,3.25,–,–
CCTCGGAGGACAACAGGATGTCAGAGCTGCCAGA,0.0272,-0.669,-0.339,-1.74,-0.00372,-0.729,-0.378,-0.712,-0.0154,1.13,0.537,–,1.19,-0.233,0.449,-0.131,-0.662,-0.144,-0.45
ACTCGGAGGACAAATGTCAGAGCTACGCCAGTGA,0.158,0.0513,0.143,-1.07,-0.0876,-0.536,-0.343,-0.444,-0.635,1.44,0.623,1.08,1.68,0.614,0.512,-0.331,-0.508,–,–
GCTTACGGGTCAAAGGTTAAAGCATGAATAGAAT,4.74,6.3,1.36,2.46,1.69,6.29,0.364,8.66,0.51,4.94,3.36,7.28,5.18,2.07,4,-0.111,1.4,–,–
GATACAGGGTCAATGCCAGAGTACGCGTATTGAT,2.46,3.45,0.722,0.999,1.86,2.96,0.00137,3.59,0.532,4.19,3.11,4.62,4.35,2.89,2.87,0.742,2.31,–,–
TTACCAAGGTTAAAGGTCGTTGATGCACGCCTTG,2.09,4.53,0.805,0.292,2.41,5.16,0.943,6.63,0.588,3.68,3.04,5.05,3.09,1.88,3.63,0.88,2.29,–,–
CCGACTGGGGCAAAGGTTACCATGCTCAGTACGA,4.91,6.34,0.168,-0.503,1.36,2.28,-0.702,4.09,-0.847,2.63,2.01,3.66,1.55,-0.0654,1.74,-0.38,-0.359,–,–
ATCGAAAGGTCGACGAGGTGAGTATGCACCGTTT,0.283,1.96,0.899,0.519,1.67,2.99,0.682,3.5,0.243,3.99,3.07,4.29,4.29,1.3,3.73,0.762,1.03,–,–
TAGCCTAGGTCAAGCGGGCCAGTATAGTGTCGGC,2.36,2.99,-0.422,-0.858,0.96,1.38,-0.618,2.42,-0.521,4.04,3.29,4.34,5.14,0.428,2.9,0.702,-0.353,–,–
CCTTACGGGTCAAGGTTGTAGCACGGGTGGTACG,0.974,3.06,0.572,-0.462,1.93,2.61,-0.423,3.82,-0.14,3.86,3.2,4.54,4.07,0.452,2.38,0.122,1.18,–,–
CCTAGTTGGGCAGGAGGTCACACACCGGATATGA,0.343,2.59,-0.448,-0.00376,2.16,3.77,0.916,3.7,1.59,3.15,3.48,3.98,3.52,-0.0255,3.14,1.57,1.37,–,–
TATTGTAGATCAAAGGTTAAGAAAGCCGAAGCCT,1.27,4.2,1.1,1.23,1.87,2.16,0.399,3.1,0.703,2.07,1.38,2.06,1.28,-0.592,1.37,-0.344,0.214,–,–
CTCGAAAGGTGGTGCTCAGGTGAGTATACCAAAC,-0.605,0.359,-0.543,-0.314,0.0565,-0.599,-0.22,0.343,-0.47,0.237,0.207,0.0538,-0.152,-0.443,1.78,0.504,-0.0516,–,–
